# Inconclusive results are not listed. A number with no mark means an inactive call. Calls come from the whole dose curve; as a rule, active = well fitted inhibition curve with a large enough effect; inconclusive = small, poorly fitted or top-dose-only effect; inactive = flat fitted curve, though single readings scatter.
# Biological target: Calcium and integrin-binding protein 1 (Homo sapiens) (UniProt Q99828)
# Test: Primary qHTS for Identification of Calcium Integrin Binding Protein 1 (CIB1) Competitor (AID 1508620); note: top concentration of the series differs between compounds
# Conditions: CIB1-GST / FITC-alphaIIb peptide fluorescence polarization; series mostly up to 114 µM; activity change, negative = inhibition: at the top concentration
# Summary of the method: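 Fluorescence polarization competition: GST-tagged CIB1 (1 uM final) preincubated with compound 15 min at room temperature, then FITC-labelled alphaIIb peptide (100 nM final) added. After 15 min at room temperature, polarization read at Ex 480/Em 540.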
# % is set by controls: 0 for no effect and ±100 for the full control effect.
# Calcium and integrin-binding protein 1 (Homo sapiens), sequence (Q99828 whole entry, looked up): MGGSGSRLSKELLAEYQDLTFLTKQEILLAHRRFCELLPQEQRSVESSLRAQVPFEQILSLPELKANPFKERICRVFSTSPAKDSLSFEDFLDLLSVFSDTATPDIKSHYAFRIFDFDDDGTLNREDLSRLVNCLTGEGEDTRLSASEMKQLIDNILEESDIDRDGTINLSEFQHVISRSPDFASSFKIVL
row,SMILES,"activity change, negative = inhibition"
1,Cc1ccc(CNc2ncnc3ccc(-c4ccc(CO)o4)cc23)o1,-1.87%
2,C=C1C(=O)OC2/C=C(\COC(C)=O)CC/C=C(\C=O)CC(OC(=O)C(C)CC)C12 (stereo not given),2.02% [at 57.7 µM]
3,C=C1C(=O)O[C@@H]2C[C@H](C)C3=CC(=O)[C@H](O)[C@@]3(C)C[C@H]12,-8.48%
4,CC(C)(C)OC(=O)c1ncn2c1C(C)(C)Nc1ccccc1-2,1.74%
5,O=C1COC2(CCN(S(=O)(=O)c3ccc(-c4ccc5cccnc5c4)cc3)CC2)CN1C1CC1,-1.58%
6,Cc1c(F)ccc(C(=O)Nc2cc([N+](=O)[O-])ccc2N2CCN(C)CC2)c1Cl,-4.53%
7,O=C(Nc1ccc(N2C(=O)[C@@H]3[C@H](C2=O)[C@@H]2C=C[C@H]3C2)c(Cl)c1)c1ccccn1,3.64%
8,CN1CCN(C2=Nc3ccccc3Nc3ccc(Cl)cc32)CC1,-6.89%
9,C=C1CC[C@@H]2[C@](C)(CO)[C@H](O)CC[C@@]2(C)[C@@H]1CC(O)C1=CCOC1=O (stereo not given in full),-2.21% [at 57.7 µM]
10,COc1cc(N2CCC(N)CC2)ccc1Nc1ncc(Cl)c(-c2c[nH]c3ccccc23)n1,-16.7%

# Source: PubChem BioAssay (NCATS)
